C-LANA FP: KSHV C-LANA DNA binding inhibition | MBP-C-LANA/FAM-LBS DNA binding, fluorescence polarization | inhibition, % at 9 µM | actives 0.078% (n = 340,000);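 active = highest replicate inhibition at or above 60% at 9 µM, even if other replicates fall short; inactive = all replicates below 60% inhibition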
cardiac RTF act: cardiac RTF calcium sensitization | P19429+P45379 | IANBD-labeled TnC RTF fluorescence at EC20 calcium; 0% EC20 calcium, 100% full calcium | activation, % at 7.2 µM | actives 0.24% (n = 340,000);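 active = activation above the mean over all tested compounds plus 3 SD, cut at about 30% in these data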;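 note: rise in fluorescence read as greater calcium sensitivity of cardiac thin filaments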
Cardiac RTF inh: cardiac RTF calcium desensitization. actives 0.12% (n = 340,000). IANBD-labeled cardiac RTF, Ca2+ fluorescence. P19429+P45379. AID 493244. inhibition, % at 7.15 µM;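 active = inhibition above the mean inhibition of all tested compounds plus 3 SD, cut at about 17% in these data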;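 note: assay run at fixed EC70 calcium of 1.6 mM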
IDE cell inh: inhibits human insulin-degrading enzyme in HEK cells; P14735; FAbetaB cleavage, fluorescence polarization; inhibition, % at 5.59 µM; AID 434962; actives 0.41% (n = 320,000);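 active = percent inhibition above the average of all tested compounds plus 3 SD, set per screening campaign, cut at about 16% in these data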;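 note: IDE supplied by intact live HEK cells; FP after avidin binding of uncleaved biotin substrate so inhibition keeps polarization high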
Keap1-Nrf2 PPI: Keap1-Nrf2 (human) interaction inhibition | inhibition, % at 9.4 µM | actives 0.15% (n = 340,000) | Q14145 | Keap1 Kelch-Nrf2 peptide fluorescence polarization, 1536-well; in the data active = inhibition above about 12%; inconclusive = no clear call, values can overlap the other calls; inactive = below about 7.3%;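 note: human Keap1 Kelch domain with fluorescein labeled Nrf2 9mer peptide probe; higher means more block of Keap1 binding to Nrf2 peptide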
IDE act: boosts human insulin-degrading enzyme activity in HEK cells. P14735. FAbeta-B cleavage, fluorescence polarization; 0% vehicle, 100% cell-free pure enzyme wells. activation, % at 5.96 µM. actives 0.073% (n = 340,000);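 active = activation above the mean of all tested compounds plus 3 SD, set per screening campaign, cut at about 17% in these data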
Large screens that a line does not name were inactive. A selection: hits, their analogues and other compounds. The true share with any hit is near 0.81%.

Cc1ccc(/C=C2\CCC3=C2OC(N)=C(C#N)C3c2ccc(C)cc2)cc1 (stereo not drawn)	cardiac RTF act 84, IDE cell inh 56
Nc1nc(C(F)(F)F)cc(=O)[nH]1	C-LANA FP 65
O=C(CCc1nc2ccccc2c(=O)[nH]1)Nc1ccc(N2CCCCC2)cc1	IDE cell inh 17
CN(C)c1ccc(/C=C/c2cc[n+]([O-])cc2)cc1	IDE cell inh 22 (no result: C-LANA FP, cardiac RTF act, Cardiac RTF inh, Keap1-Nrf2 PPI, IDE act)
COc1cccc(NC(=O)CSc2nnc(CN3CCOCC3)n2C)c1	none
Cc1nc2c(=O)[nH]c(=S)[nH]c2[nH]c1=O	C-LANA FP 103, Keap1-Nrf2 PPI inconclusive (no result: IDE cell inh)
Cc1cc(=O)oc(C)c1C(=O)Nc1ccc2ncccc2c1	cardiac RTF act 74
COc1ccc(CCN(C)C(=O)CNC(=O)Cc2cccc3ccccc23)cc1OC	none
O=C(CSCc1cnn(-c2ccccc2)c1-n1cccc1)NCc1cccnc1	C-LANA FP 80
Cc1cc([N+](=O)[O-])ccc1NC(=O)CCC(=O)N1CCCC1	none
O=C(O)C(c1ccccc1)N1C(=O)/C(=C\c2ccc(-c3ccc(Br)cc3)o2)SC1=S (stereo not drawn)	cardiac RTF act 63 (no result: IDE cell inh)
CCCCNc1ccc2c3c(cccc13)C(=O)N(CCCC)C2=O	cardiac RTF act active, IDE act 45 (no result: IDE cell inh)
CCN1CC=C2C(C#N)=C(N)C(C#N)(C#N)C(c3cc(Cl)ccc3Cl)C2C1 (stereo not drawn)	cardiac RTF act 39, Keap1-Nrf2 PPI inconclusive
CCC(C)[C@H](NC(=O)N1CCC(C)CC1)C(=O)OC (stereo partly drawn)	cardiac RTF act 44
CCc1cccc(NC(=O)[C@@H]2CCCN2C2=NS(=O)(=O)c3ccccc32)c1	none
Cc1onc(-c2ccccc2)c1C(=O)Nc1cccc2nsnc12	C-LANA FP 116
CN(C)c1ccc(/C=C/c2cc[n+](C)cc2)cc1	cardiac RTF act 47
Cc1ccc(NC(=O)Cn2c(C)cc(C)c(C#N)c2=O)c(Cl)c1	none
CCOc1ccc(NC(=O)Cn2ncc3ccccc32)cc1	none (no result: IDE cell inh)
O=C(CC(=O)c1cccc([N+](=O)[O-])c1)Nc1ccccc1Cl	none
COc1cc(NC(=O)c2csc(-c3ccncc3)n2)cc(C(=O)Nc2cccc(C(F)(F)F)c2)c1	none
COc1ccc(Cn2c(CCCO)nc3ccccc32)cc1OC	none
O=S(=O)(c1cccc(NC(=S)N2CCN(c3ccccc3F)CC2)c1)C(F)F	none
Cc1ccc(NC(=O)C2C3C=CC4(CN(Cc5cccnc5)C(=O)C24)O3)cc1 (stereo not drawn)	IDE act 18
CC(Oc1ccccc1)C(=O)N1CCN=C1SCc1ccccc1F (stereo not drawn)	none
Cc1cc(=O)oc(C)c1C(=O)Nc1ccc2nsnc2c1	none
Cc1cc(SCC(=O)OCC(=O)N(CCC#N)c2ccccc2)nc2ccccc12	none
O=C(NCc1ccc(Cl)cc1)C1C2C=CC3(CN(Cc4cccnc4)C(=O)C13)O2 (stereo not drawn)	none
O=C(CCl)N(CCc1ccccc1)CCc1ccccc1	none
CCOc1ccc(C2C=C(c3ccc(C)cc3)Nc3nnnn32)cc1 (stereo not drawn)	cardiac RTF act 54
O=C(Cc1cccs1)N1CCN(S(=O)(=O)c2cc(Cl)ccc2Cl)CC1	cardiac RTF act 51
CCN1C(=O)c2cccc3c(S(=O)(=O)NCCc4c[nH]c5ccccc45)ccc1c23	none
Cn1cc(CN2CCC(C(O)c3cccs3)CC2)c(-c2cccc(Cl)c2)n1 (stereo not drawn)	none
Nc1ccc(S(N)(=O)=O)cc1N	cardiac RTF act 30
O=C(Nc1cccc(-c2nnc(-c3ccco3)o2)c1)c1ccccc1	none (no result: cardiac RTF act, Cardiac RTF inh, IDE act)
CCCN1C(=O)c2cccc3c(N4CCCCC4)ccc(c23)C1=O	cardiac RTF act 75
O=c1c(Cl)c(NCc2ccco2)cnn1C12CC3CC(CC(C3)C1)C2	none
N#C/C(=C/c1ccc(-c2cc(C(=O)O)cc(C(=O)O)c2)o1)c1nc2ccccc2s1	IDE cell inh 27 (no result: C-LANA FP, cardiac RTF act, Cardiac RTF inh, Keap1-Nrf2 PPI, IDE act)
O=C(CCNC(=O)OCc1ccccc1)NC1CCCCCC1	none
